The results in this text go back to PubChem BioAssay (NCI).

Among the test systems are HCT-15 colon; HT29 colon; SNB-75 CNS; SNB-19 CNS; U251 CNS; PC-3 prostate; SK-MEL-5 melanoma; LOX IMVI melanoma; SK-MEL-28 melanoma; UACC-62 melanoma.
Holding throughout (test): NCI-60 one-dose screen, 48 h (100 = growth as untreated, 0 = no growth, -100 = all killed)
Details in all cases: 10 µM unless noted

The panel holds about 83,000 compounds, 20% with a hit somewhere; the sample as a whole holds those more often.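 Results are percent growth after 48 hours of single-concentration exposure. 100 means growth as in untreated cells, lower positive values show inhibition; negative values down to -100 show cell death.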 Unmarked numbers belong to inactive results. Activity calls are given as the source filed them. The calls were made as follows: active = growth percent below 10; inactive = the rest.

Take `Nc1nnc(CS(=O)(=O)c2ccccc2)s1`: the growth in the assay with HCT-15 colon is 99.9%; in the assay on HT29 colon it was 94.6%; in the assay with SNB-75 CNS, 102%; in the assay on SNB-19 CNS, 103%; with U251 CNS, 95.6%; in the assay with PC-3 prostate, 93%. For the same compound, the figures for the growth with SK-MEL-5 melanoma, in the assay with LOX IMVI melanoma and in the assay on SK-MEL-28 melanoma were 131%, 84.6% and 112%, respectively.
With `COc1c(B(O)O)cc(F)cc1-c1nc2c(F)cc3[nH]ncc3c2c2c1CCCC2`, the growth is 4.25% (active) in the assay with HCT-15 colon; 21.1% in the assay with HT29 colon; -78.1% (active) in the assay on SNB-75 CNS; 7.54% (active) in the assay with SNB-19 CNS; 10.8% with U251 CNS; 12.8% in the assay on PC-3 prostate. Besides, the values for the growth in the assay on SK-MEL-5 melanoma and in the assay with LOX IMVI melanoma were 7.04% (active) and -16.6% (active), respectively.
Turning to `O=C1Nc2cc(-c3ccc(NS(=O)(=O)c4ccc(F)c(Cl)c4)cc3)ccc2/C1=C/c1ccc[nH]1`, the growth was 14% in the assay on HCT-15 colon; -18.4% (active) in the assay with HT29 colon; 62.7% with SNB-75 CNS; 46.6% with SNB-19 CNS; 2.34% (active) in the assay on U251 CNS; 30.2% with PC-3 prostate. The growth is 58.8% in the assay on SK-MEL-5 melanoma, 0.97% (active) with LOX IMVI melanoma and 41.4% in the assay on SK-MEL-28 melanoma.
Turning to `COc1ccc(N=Nc2c(N)nn3c(N)c(C#N)c(-c4ccc(F)cc4)nc23)cc1`, the growth with HCT-15 colon was 86.1%; in the assay on HT29 colon, 84.6%; in the assay with SNB-75 CNS, 82.4%; with SNB-19 CNS it was 59.5%; in the assay with U251 CNS, 48.7%; in the assay on PC-3 prostate, 67%. Further, the values for the growth in the assay on SK-MEL-5 melanoma, with LOX IMVI melanoma and with SK-MEL-28 melanoma were 34.7%, 75.1% and 90.5%, respectively.
Consider `O=C(CSc1nnc(-c2ccc(-c3nc4ccc(Cl)cc4[nH]3)cc2)o1)Nc1ccc(Cl)cc1`, for which the growth is 8.62% (active) in the assay with HCT-15 colon; 23.1% with HT29 colon; 2.16% (active) with SNB-75 CNS; -8.15% (active) in the assay with SNB-19 CNS; -74.1% (active) with U251 CNS; -24.1% (active) in the assay with PC-3 prostate. Further, the growth in the assay on SK-MEL-5 melanoma was 8.87% (active); in the assay with UACC-62 melanoma it was -44.8% (active); in the assay with LOX IMVI melanoma it was -92.5% (active); in the assay on SK-MEL-28 melanoma it was -73.6% (active).
As for `O=C(N/N=C/c1ccc(B(O)O)s1)c1[nH]c2ccc(Br)cc2c1-c1ccccc1`, the growth in the assay with HCT-15 colon is -92.4% (active); in the assay on HT29 colon, -63.3% (active); with SNB-75 CNS, -72.7% (active); in the assay with SNB-19 CNS, -97.3% (active); in the assay on U251 CNS, -79.8% (active); in the assay with PC-3 prostate, -9.11% (active). Further, the growth with SK-MEL-5 melanoma is -95.3% (active); with LOX IMVI melanoma it was -99.3% (active); in the assay on SK-MEL-28 melanoma, -93.3% (active).
In the case of `O=C(Cn1c(-c2ccccc2)nc2ccccc21)N=Nc1c(O)[nH]c2ccc(Br)cc12`, the growth was 1.07% (active) with HCT-15 colon; -33.1% (active) in the assay on HT29 colon; -62.4% (active) with SNB-75 CNS; -35.5% (active) in the assay with SNB-19 CNS; -12.6% (active) in the assay on U251 CNS; 9.01% (active) in the assay on PC-3 prostate. The growth is -50.2% (active) in the assay with SK-MEL-5 melanoma, -39.7% (active) in the assay on UACC-62 melanoma, -24.7% (active) with LOX IMVI melanoma and -65.4% (active) in the assay with SK-MEL-28 melanoma.
As for `COc1c(B(O)O)cc(F)cc1-c1nc2ccc3[nH]ncc3c2c2c1COCC2`, the growth was 99.4% in the assay with HCT-15 colon; 74.2% in the assay with HT29 colon; 0.778% (active) in the assay on SNB-75 CNS; 32.7% in the assay with SNB-19 CNS; 45.4% in the assay with U251 CNS; 83.1% with PC-3 prostate. The growth in the assay on SK-MEL-5 melanoma was 64.6%; in the assay on UACC-62 melanoma it was 68.2%; with LOX IMVI melanoma, 24.2%; in the assay with SK-MEL-28 melanoma, 61.9%.
Turning to `O=C(Nc1ccc(Br)cc1)Nc1ccc(-c2ccc3c(c2)NC(=O)/C3=C\c2ccc[nH]2)cc1`, the growth in the assay with HCT-15 colon is 42.8%; with HT29 colon, 23.1%; in the assay with SNB-75 CNS it was 59.2%; with SNB-19 CNS it was 75.2%; in the assay on U251 CNS, 39.5%; in the assay on PC-3 prostate, 52.6%. For the same compound, the growth in the assay on SK-MEL-5 melanoma was 33.1%; with LOX IMVI melanoma, 25.6%; in the assay with SK-MEL-28 melanoma, 57.5%.
Consider `COC(=O)c1c(C(=O)OC)c2ccc3c4ccccc4ccc3n2c1C(=O)OC`, for which the growth in the assay on HCT-15 colon was 98.1%; in the assay on HT29 colon it was 108%; in the assay with SNB-75 CNS, 95.9%; with SNB-19 CNS, 81.1%; in the assay on PC-3 prostate, 98.9%; in the assay with SK-MEL-5 melanoma it was 98.3%. Moreover, the values for the growth in the assay on UACC-62 melanoma, with LOX IMVI melanoma and in the assay with SK-MEL-28 melanoma were 93.6%, 104% and 109%, respectively.
As for `O=C1CCC(N2C(=O)c3cccc(NCCCCCC(=O)N4CCN(c5ccc6nc7c(nc6c5C(F)(F)F)C(=O)c5ncccc5C7=O)CC4)c3C2=O)C(=O)N1` (stereo not drawn), the growth with HCT-15 colon was -69.5% (active); in the assay on HT29 colon it was -18.7% (active); in the assay on SNB-75 CNS, -75.8% (active); in the assay on SNB-19 CNS, -72.3% (active); in the assay on PC-3 prostate, -19.8% (active); in the assay with SK-MEL-5 melanoma, -95.3% (active). For the same compound, the growth was -72.7% (active) in the assay with UACC-62 melanoma, -85.1% (active) in the assay on LOX IMVI melanoma and -84.8% (active) in the assay on SK-MEL-28 melanoma.
Take `COc1c(B(O)O)cccc1-c1nc2ccc3cn[nH]c3c2c2c1CCCC2`: the growth is 54.9% in the assay on HCT-15 colon; 85.8% in the assay with HT29 colon; -17.7% (active) with SNB-75 CNS; 54.9% in the assay on SNB-19 CNS; 60% in the assay on PC-3 prostate; 53.4% in the assay with SK-MEL-5 melanoma. Moreover, the growth in the assay with UACC-62 melanoma is 52.1%; in the assay on LOX IMVI melanoma it was 41.3%; in the assay with SK-MEL-28 melanoma, 86.6%.
As for `O=[N+]([O-])c1cccc(-c2nnc3c(/C=C/c4ccc(F)cc4)nc4ccccc4n23)c1`, the growth in the assay on HCT-15 colon is 85.8%; with HT29 colon, 98.5%; with SNB-75 CNS it was 54.1%; in the assay on SNB-19 CNS, 92.5%; in the assay on PC-3 prostate, 103%; with SK-MEL-5 melanoma it was 90.9%. In addition, the growth in the assay on UACC-62 melanoma is 85.1%; in the assay on LOX IMVI melanoma, 98.5%; in the assay with SK-MEL-28 melanoma, 107%.
Take `O=C(O)CC1S/C(=N/N=C/c2nc3ccccc3s2)NC1=O` (stereo not drawn): the growth is 76.5% with HCT-15 colon; 114% in the assay with HT29 colon; 96.9% with SNB-75 CNS; 96.3% in the assay on SNB-19 CNS; 103% in the assay with PC-3 prostate; 96.9% with SK-MEL-5 melanoma. Also, the growth is 114% with UACC-62 melanoma, 100% in the assay on LOX IMVI melanoma and 117% in the assay on SK-MEL-28 melanoma.
